Data: PubChem BioAssay (NCATS)
Records with an inconclusive call do not appear. Active and inactive are the calls of the source. Calls come from the whole dose curve; as a rule, active = well fitted inhibition curve with a large enough effect; inconclusive = small, poorly fitted or top-dose-only effect; inactive = flat fitted curve, though single readings scatter.

Tests used:
Experiment in all cases: qHTS profiling for inhibitors of Plasmodium falciparum proliferation (AID 504749); note: nearly all actives have a fitted effect of over 60% in size
Conditions in all cases: P. falciparum in erythrocytes, SYBR Green DNA, 72 h; series mostly up to 28.7 µM
CP237 = test system: CP237
Outline: (§1)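 P. falciparum-infected erythrocytes (0.3% parasitemia, 2.5% hematocrit final) were exposed to compounds for 72 h at 37 C in 5% CO2, then lysed with SYBR Green buffer overnight at room temperature; parasite DNA fluorescence was normalized to artemisinin and DMSO controls.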

CP238 = test system: CP238
Outline: as §1

CP247 = test system: CP247
Outline: as §1

CP250 = test system: CP250
Outline: as §1

CP252 = test system: CP252
Outline: as §1

CP256 = test system: CP256
Outline: as §1

CP260 = test system: CP260
Outline: as §1

CP262 = test system: CP262
Outline: as §1

CP265 = test system: CP265
Outline: as §1

CP266 = test system: CP266
Outline: as §1

CP268 = test system: CP268
Outline: as §1

CP269 = test system: CP269
Outline: as §1

CP286 = test system: CP286
Outline: as §1

CP291 = test system: CP291
Outline: as §1

CP297 = test system: CP297
Outline: as §1

CP305 = test system: CP305
Outline: as §1

CP315 = test system: CP315
Outline: as §1

CP325 = test system: CP325
Outline: as §1

CP329 = test system: CP329
Outline: as §1

CP335 = test system: CP335
Outline: as §1

Measured: Potency
Potency is the fitted concentration of half-maximal effect.

CCCCC/C=C\C/C=C\CCCCCCCC(=O)O
inactive: all assays above

CC1(C)C(C=C(Cl)Cl)C1C(=O)OCc1cccc(Oc2ccccc2)c1 (stereo not drawn)
not listed: CP286
inactive: all other assays above

CN=C(NC#N)Nc1ccc(C2=NNC(=O)C[C@@H]2C)cc1
inactive: CP237 | CP238 | CP247 | CP250 | CP252 | CP256 | CP260 | CP265 | CP286

O=S(=O)(O)O
not listed: CP266
inactive: all other assays above

Nc1c(N=Nc2ccc(-c3ccc(N=Nc4cc(S(=O)(=O)O)c5ccccc5c4N)cc3)cc2)cc(S(=O)(=O)O)c2ccccc12
inactive: all assays above

O=C(O)CN(CCN(CC(=O)O)CC(=O)O)CC(=O)O
inactive: all assays above

CC(NNC(=O)c1ccccc1)c1ccccc1 (stereo not drawn)
inactive: all assays above

CO[C@H]1C[C@@H]2CC[C@@H](C)[C@@](O)(O2)C(=O)C(=O)N2CCCC[C@H]2C(=O)O[C@H]([C@H](C)C[C@@H]2CC[C@@H](OCCO)[C@H](OC)C2)CC(=O)[C@H](C)/C=C(\C)[C@@H](O)[C@@H](OC)C(=O)[C@H](C)C[C@H](C)/C=C/C=C/C=C/1C
active: CP237 2 µM | CP238 2.82 µM | CP247 1.26 µM | CP250 3.16 µM | CP252 1.26 µM | CP256 3.55 µM | CP260 2 µM | CP262 3.01 µM | CP265 1.12 µM | CP266 6.01 µM | CP268 4.26 µM | CP269 4.26 µM | CP286 3.16 µM | CP291 4.26 µM | CP297 3.79 µM | CP305 4.78 µM | CP315 4.26 µM | CP325 4.78 µM | CP329 4.78 µM | CP335 1.51 µM

O=S(=O)(O)c1ccc2c(N=Nc3ccc(S(=O)(=O)O)c4ccccc34)c(O)c(S(=O)(=O)O)cc2c1
inactive: all assays above

O=C(O)c1cc(O)c2c(c1)[O][Bi][O]2
not listed: CP266 | CP335
inactive: all other assays above

CC(C(=O)O)c1ccc(N2Cc3ccccc3C2=O)cc1 (stereo not drawn)
inactive: all assays above

CCCCCCCC(=O)O
not listed: CP291
inactive: all other assays above

CCOc1ccc2c(c1)C(C)=CC(C)(C)N2
not listed: CP265 | CP335
inactive: all other assays above

Cc1cn([C@H]2C[C@H](O)[C@@H](CO)O2)c(=O)[nH]c1=O
not listed: CP260
inactive: all other assays above

CN(C)CCCN1c2ccccc2C(C)(C)c2ccccc21
inactive: CP252 | CP260 | CP262 | CP269 | CP286 | CP297 | CP305 | CP315 | CP325 | CP329

CCOC(=O)C1=CC2(CC)CCCN3CCc4c(n1c1ccccc41)C32 (stereo not drawn)
active: CP238 8.91 µM | CP252 11.2 µM | CP256 6.31 µM | CP265 11.2 µM | CP286 11.2 µM

CCOC(=O)C1=C(C)NC(C)=C(C(=O)OCC)C1c1ccccc1C=CC(=O)OC(C)(C)C
inactive: CP256
active: CP237 8.91 µM | CP238 10 µM | CP252 10 µM | CP262 12 µM | CP265 10 µM | CP269 15.1 µM | CP291 12 µM | CP297 16.9 µM | CP315 10.7 µM | CP325 12 µM | CP335 10.7 µM

CCCCC(CC)COC(=O)CC(C(=O)OCC(CC)CCCC)S(=O)(=O)O (stereo not drawn)
inactive: CP262 | CP266 | CP268 | CP269 | CP291 | CP297 | CP305 | CP315 | CP325 | CP329 | CP335

C=C1C(=CC=C2CCC[C@@]3(C)[C@@H]2CC[C@H]3[C@H](C)CCCC(C)C)C[C@@H](O)C[C@@H]1O
active: CP265 11.2 µM
inactive: CP262 | CP266 | CP268 | CP269 | CP291 | CP297 | CP305 | CP315 | CP325 | CP329

NC1C2CN(c3nc4c(cc3F)c(=O)c(C(=O)O)cn4-c3ccc(F)cc3F)CC12 (stereo not drawn)
active: CP269 6.75 µM | CP335 6.01 µM

CC(=O)Oc1cc(C)c(OC(C)=O)c2ccccc12
active: CP250 7.94 µM | CP256 10 µM | CP262 13.5 µM | CP325 15.1 µM

O=S(=O)(O)c1cc(O)c2c(N=Nc3ccc(Nc4ccccc4)c4c(S(=O)(=O)O)cccc34)cc(S(=O)(=O)O)cc2c1
inactive: CP237 | CP238 | CP268 | CP315 | CP325 | CP329 | CP335

CC[C@@]1(O)C(=O)OCc2c1cc1n(c2=O)Cc2cc3c([N+](=O)[O-])cccc3nc2-1
active: CP237 3.98 µM | CP238 8.91 µM | CP247 11.2 µM | CP250 12.6 µM | CP256 11.2 µM | CP260 3.55 µM | CP265 7.94 µM | CP269 10.7 µM | CP286 4.47 µM | CP291 12 µM | CP297 12 µM | CP305 8.49 µM | CP329 12 µM | CP335 4.78 µM

CC1=C(/C=C/C(C)=C/C=C/C(C)=C/CO)C(C)(C)CCC1
inactive: CP262 | CP266 | CP268 | CP291 | CP297 | CP305 | CP315 | CP325 | CP329
active: CP252 10 µM

COC(C(=O)C(O)C(C)O)C1Cc2cc3cc(OC4CC(OC5CC(O)C(O)C(C)O5)C(O)C(C)O4)c(C)c(O)c3c(O)c2C(=O)C1OC1CC(OC2CC(OC3CC(C)(O)C(O)C(C)O3)C(O)C(C)O2)C(O)C(C)O1 (stereo not drawn)
active: CP237 0.1 µM | CP238 0.251 µM | CP250 0.251 µM | CP252 0.251 µM | CP256 0.316 µM | CP260 0.126 µM | CP262 2.13 µM | CP265 0.355 µM | CP266 2.13 µM | CP268 1.69 µM | CP269 1.9 µM | CP286 0.126 µM | CP291 1.69 µM | CP297 2.39 µM | CP305 1.51 µM | CP315 3.79 µM | CP325 3.01 µM | CP329 2.13 µM | CP335 0.379 µM

CC(C)=O
not listed: CP256 | CP265 | CP268
inactive: all other assays above

C[C@]12CCC(=O)C=C1CC[C@@H]1[C@@H]2[C@@H](O)C[C@@]2(C)[C@H]1CC[C@]2(O)C(=O)COP(=O)(O)O
not listed: CP247
inactive: all other assays above

O=C1CSC2(CCN(CCCN3c4ccccc4Sc4ccc(Cl)cc43)CC2)N1
inactive: CP238 | CP250 | CP256 | CP262
active: CP291 13.5 µM

CC(Cc1ccc(O)c(O)c1)C(C)Cc1ccc(O)c(O)c1 (stereo not drawn)
not listed: CP237 | CP268 | CP269 | CP286 | CP297
inactive: all other assays above

Clc1cc(Cl)c(OCC#CI)cc1Cl
inactive: CP315
active: CP247 7.08 µM | CP250 11.2 µM | CP265 10 µM | CP291 8.49 µM

O=C(COc1ccc(Cl)cc1)OCCNC12CC3CC(CC(C3)C1)C2
not listed: CP237 | CP297
inactive: all other assays above

CCN(CC)CCOc1ccc(-c2nc3cc(Cl)ccc3s2)cc1
not listed: CP237 | CP247 | CP260 | CP268 | CP286 | CP335
inactive: all other assays above

COC(=O)C1=C(C#N)NC(C)=C(C(=O)OC(C)C)C1c1cccc([N+](=O)[O-])c1 (stereo not drawn)
active: CP238 10 µM | CP247 8.91 µM | CP256 7.94 µM | CP260 11.2 µM | CP265 10 µM | CP269 13.5 µM | CP286 10 µM | CP291 16.9 µM | CP297 13.5 µM | CP305 13.5 µM | CP329 15.1 µM | CP335 8.49 µM

C#C[C@]1(O)CC[C@H]2[C@@H]3CCC4=CCCC[C@@H]4[C@H]3C(=C)C[C@@]21CC
inactive: CP237 | CP260 | CP262 | CP266 | CP269 | CP291 | CP297 | CP315 | CP325 | CP329

O=C(Nc1cccc(C(F)(F)F)c1)c1cc(Br)cc(Br)c1O
active: CP247 8.91 µM | CP291 12 µM | CP315 15.1 µM

CCOc1ccc(N=Nc2ccc(N)cc2N)cc1
not listed: CP247
inactive: all other assays above

CCCCCCOc1ccc(C(=N)N(CCCC)CCCC)c2ccccc12
active: CP237 11.2 µM | CP247 10 µM | CP250 8.91 µM | CP252 10 µM | CP260 4.47 µM | CP286 2.82 µM | CP297 16.9 µM | CP335 8.49 µM

CC(C)N=c1cc2n(-c3ccc(Cl)cc3)c3ccccc3nc-2cc1Nc1ccc(Cl)cc1
active: CP286 3.55 µM | CP335 1.81 µM
not listed: CP237 | CP260 | CP266
inactive: all other assays above

O=C(Nc1ccc(Br)cc1)c1cc(Br)c(Br)s1
inactive: CP250 | CP262
active: CP268 12 µM | CP305 16.9 µM

CN1C(=O)CN2CCc3ccccc3C2c2cc(Cl)ccc21 (stereo not drawn)
not listed: CP237 | CP260
inactive: all other assays above

CC1=C(/C=C/C(C)=C/C=C/C(C)=C/C=C/C=C(C)/C=C/C=C(C)/C=C/C2=C(C)C(=O)CCC2(C)C)C(C)(C)CCC1=O
not listed: CP256
inactive: all other assays above

COc1cc(-c2ccc(-[n+]3nc(-c4ccccc4)nn3-c3ccc([N+](=O)[O-])cc3)c(OC)c2)ccc1-[n+]1nc(-c2ccccc2)nn1-c1ccc([N+](=O)[O-])cc1
inactive: CP262
active: CP247 11.2 µM | CP252 8.91 µM | CP260 12.6 µM | CP268 16.9 µM | CP297 16.9 µM | CP329 15.1 µM

Nc1c(Br)cc(Br)cc1CNC1CCC(O)CC1 (stereo not drawn)
not listed: CP237 | CP286 | CP335
inactive: all other assays above
